Assay results published in PubChem BioAssay AID1347414 (National Center for Advancing Translational Sciences (NCATS), 2020).
Records with an inconclusive call do not appear. The source made the active and inactive calls. The call rests on the fitted dose curve; in most records, active means well fitted inhibition curve with a large enough effect; inconclusive means small, poorly fitted or top-dose-only effect; inactive means no such curve, though single readings can be large or run the other way. Numbered stars: 1 amine (or outer) side, 2 acyl side, 3 side chain; on linkers, the order of the positions; unused ones are H or OH. Bridge positions count the residues as written; N and C are the ends. Square brackets hold non-standard residues; d marks the D form. Peptide text beside a SMILES is read from it. I, II: the chains in the order shown. Actinocin(9to1) = Cc1c2oc3c(C)ccc(C(=O)[*:1])c3nc-2c(C(=O)[*:2])c(N)c1=O; NMeV = CN[C@H](C(=O)O)C(C)C; Sar = CNCC(=O)O

Test: qHTS to identify inhibitors of the type 1 interferon - major histocompatibility complex class I in skeletal muscle: Secondary screen by immunofluorescence; further: nearly all actives have a fitted effect of over 70% in size
Conditions: C25cl48 myoblasts, IFN-b induced HLA-ABC immunofluorescence, 24 h; series mostly up to 49.8 µM
How it was run: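 Immortalized human myoblasts C25cl48 were stimulated with 4.0 ng/ml IFN-beta and exposed to an 11-point 1:3 compound titration, top 50 uM, for 24 h at 37 C. They were then fixed and immunostained for HLA-ABC, and quantified by laser scanning cytometry.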
Potency means the concentration at half of the fitted maximal effect.

Compound | Potency
Cn1cc(-c2ccc(-c3cncc(Cl)c3N3CCC4(CCNC4=O)CC3)cc2)cn1 | inactive
Cc1ncsc1-c1ccc([C@H](C)NC(=O)[C@@H]2C[C@@H](O)CN2C(=O)[C@@H](NC(=O)COCCCOCCNC(=O)C[C@@H]2N=C(c3ccc(Cl)cc3)c3c(sc(C)c3C)-n3c(C)nnc32)C(C)(C)C)cc1 | 145 nM (active)
Cc1c2oc3c(C)ccc(C(=O)N[C@@H]4C(=O)N[C@H](C(C)C)C(=O)N5CCC[C@H]5C(=O)N(C)CC(=O)N(C)[C@@H](C(C)C)C(=O)O[C@@H]4C)c3nc-2c(C(=O)N[C@@H]2C(=O)N[C@H](C(C)C)C(=O)N3CCC[C@H]3C(=O)N(C)CC(=O)N(C)[C@@H](C(C)C)C(=O)O[C@@H]2C)c(N)c1=O (I: T[dV]P[Sar][NMeV] / II: T[dV]P[Sar][NMeV]; ester I:1-I:C, II:1-II:C; linker I:N-II:N via Actinocin(9to1)) | 57.6 nM (active)
COc1ccc(-c2ccc3ncc4c(c3c2)n(-c2ccc(N3CCNCC3)c(C(F)(F)F)c2)c(=O)n4C)cn1 | 258 nM (active)
CC[C@]1(O)C[C@H]2CN(CCc3c([nH]c4ccccc34)[C@@](C(=O)OC)(c3cc4c(cc3OC)N(C=O)[C@H]3[C@@](O)(C(=O)OC)[C@H](OC(C)=O)[C@]5(CC)C=CCN6CC[C@]43[C@@H]65)C2)C1 | inactive
C=C1C(=O)O[C@@H]2[C@H]3O[C@]3(C)CC/C=C(\C)CC[C@@H]12 | 7260 nM (active)
CNC(=O)c1nn(C)c2c1C(C)(C)Cc1cnc(Nc3ccc(N4CCN(C)CC4)cc3)nc1-2 | 5760 nM (active)
CC[C@@]1(O)C(=O)OCc2c1cc1n(c2=O)Cc2cc3c(CN(C)C)c(O)ccc3nc2-1 | 7260 nM (active)
C[C@H](NC(=O)/C(C#N)=C/c1cccc(Br)n1)c1ccccc1 | 20500 nM (active)
CO[C@@H]1[C@@H](O)[C@H](O)[C@@H](n2c3c(Cl)cccc3c3c4c(c5c6cccc(Cl)c6[nH]c5c32)C(=O)NC4=O)O[C@H]1CO | inactive
CCc1c(-c2ccccc2C)nc2c(C#N)c[nH]n2c1=O | inactive
CC(C)c1cc(CNc2nc(Nc3cc(C4CC4)[nH]n3)cc(N3CCN(C)CC3)n2)on1 | 4580 nM (active)
Cc1[nH]nc2ccc(-c3cncc(OC[C@@H](N)Cc4ccccc4)c3)cc12 | 726 nM (active)
COC(=O)Nc1nc2ccc(C(=O)c3ccc(F)cc3)cc2[nH]1 | inactive
CC(C)c1nn(-c2c(Cl)cccc2Cl)c2nc(Cc3ccc(OCCO)cc3)[nH]c(=O)c12 | 22.9 nM (active)
O=C(Nc1nc2cccc(-c3ccc(CN4CCS(=O)(=O)CC4)cc3)n2n1)C1CC1 | 1820 nM (active)
CN1CCN(Cc2ccc(NC(=O)Nc3ccc(Oc4cc(NC(=O)C5CC5)ncn4)cc3)cc2C(F)(F)F)CC1 | 64.7 nM (active)
Cc1cc(Nc2cc(NC(=O)c3c(Cl)cccc3Cl)ccn2)nc(N)n1 | 2050 nM (active)

Compound | Potency
CCCCc1nc2cc(/C=C/C(=O)NO)ccc2n1CCN(CC)CC | 364 nM (active)
CCC[C@H](NC(=O)/C(C#N)=C/c1cccc(Br)n1)c1ccccc1 | 6470 nM (active)
COc1cccc2c1C(=O)c1c(O)c3c(c(O)c1C2=O)C[C@@](O)(C(=O)CO)C[C@@H]3O[C@H]1C[C@H](N)[C@H](O)[C@H](C)O1 | 230 nM (active)
Cc1ccc(-c2ncn(-c3ccc(Nc4nccc(-c5cccc(N6CCOCC6)c5)n4)cc3)n2)cn1 | 1820 nM (active)
CCOC(=O)C1=C(C)NC2=C(C(=O)CC(C)(C)C2)C1c1ccc(-c2ccccc2)cc1 (stereo unspecified) | inactive
O=C1Nc2ccccc2C1(c1ccc(O)cc1)c1ccc(O)cc1 | inactive
Fc1ccc(CNc2ncnc3ccc(F)cc23)cc1 | inactive
CC[C@H]1CN2CCc3cc(OC)c(OC)cc3[C@@H]2C[C@@H]1C[C@H]1NCCc2cc(OC)c(OC)cc21 | 129 nM (active)
C[C@]12C=CC(=O)C=C1CC[C@H]1[C@@H]3C[C@@H](O)[C@](O)(C(=O)CO)[C@@]3(C)C[C@H](O)[C@@]12F | inactive
COc1cc(Nc2ncc(F)c(Nc3ccc4c(n3)NC(=O)C(C)(C)O4)n2)cc(OC)c1OC | inactive
COc1nnc2ccc(N3CCC(c4ccc(OCCN5CCN(C)C(=O)[C@H]5C)cc4)CC3)nn12 | 14.5 nM (active)
NC(=O)Nc1sc(-c2ccc(F)cc2)cc1C(N)=O | 1450 nM (active)
COc1ccc(CNc2nc(N(CCO)CCO)nc3c2ncn3C(C)C)cc1 | 8140 nM (active)
CC(C)(C)CC(=O)OCC(=O)[C@@]1(O)CC[C@H]2[C@@H]3CCC4=CC(=O)C=C[C@]4(C)[C@H]3[C@@H](O)C[C@@]21C | inactive
Cn1cc(CNCC2CCN(c3ncc(C(=O)NO)cn3)CC2)c2ccccc21 | 9.1 nM (active)
C[C@H]1C[C@@H]2[C@H]([C@@H](O)C[C@@]3(C)[C@H]2CC[C@]3(O)C(=O)CO)[C@@]2(C)C=CC(=O)C=C12 | inactive
c1cc(Nc2cc(C3CC3)[nH]n2)nc(Nc2ccc3nc[nH]c3c2)n1 | 647 nM (active)
N#CCNC(=O)c1ccc(-c2ccnc(Nc3ccc(N4CCOCC4)cc3)n2)cc1 | 1620 nM (active)
